The source of these data is PubChem BioAssay (NCATS).

Test [1] is described as follows: MultiTox-Fluor Cytotoxicity Assay - LYMP1-001 - Live Cells (AID 947).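 Note: 0% = DMSO only and full inhibition = tetraoctylammonium bromide control.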
The nature of test [2]: qHTS assay for small molecule antagonists of peroxisome proliferator-activated receptor delta signaling (AID 588535; active = well fitted inhibition curve with a large enough effect in the signal ratio, with a control signal flat, not every such curve was filed as active; the % refers to the signal ratio;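 for max response: cells co-treated with a PPAR-delta agonist as stimulator during compound exposure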). The following applies: HEK293T PPARd-UAS-bla, beta-lactamase FRET ratio, 18 h; 460 nm channel. A digest of the protocol:
(§1)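 Fluorescence from CCF4-loaded GeneBLAzer PPAR-delta-UAS-bla HEK293T cells (2 hrs RT loading) quantified reporter inhibition after an 18 hr, 37 C compound exposure across a titration.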

Test [3] concerns the target Peroxisome proliferator-activated receptor delta (Homo sapiens) (UniProt Q03181). The description is as above. A digest of the protocol:
as §1

Test [4] can be described thus: S16 Schwann cell PMP22 intronic element firefly luciferase assay (AID 624032).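 Note: plate controls were DMSO for no effect and PTC124 positive control mean for full effect; nearly all actives have a fitted effect of over 30% in size.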 An outline of the steps: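 Rat S16 Schwann cells stably carrying firefly luciferase driven by a PMP22 intronic element, in 10% FBS, treated 24 h at 37 C. ONE-Glo luminescence normalized to PTC124 control and DMSO (0%); curves classed by r2, magnitude and activity.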
A short description of test [5]: S16 Schwann cell PMP22 intronic element beta-lactamase assay (AID 624044; calls by dose curve; note: nearly all actives have a fitted effect of over 15% in size; note: potency is the fitted concentration of half-maximal effect). An outline of the steps: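 Beta-lactamase reporter under a PMP22 intronic regulatory element in stable S16 rat Schwann cells; 24 h compound exposure. 460 nm blue signal normalized between DMSO (0%) and potassium clavulanate, with 535 nm FRET tracking viability; curves classed by r2 and response.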

A further test deals with CP252. The test is described as follows: qHTS profiling for inhibitors of Plasmodium falciparum proliferation (AID 504749). Note: nearly all actives have a fitted effect of over 60% in size. Note: potency is the fitted concentration of half-maximal effect. Particulars: P. falciparum in erythrocytes, SYBR Green DNA, 72 h; series mostly up to 28.7 µM. A digest of the protocol: (§2)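 Each compound contacts P. falciparum-infected red blood cells for 72 h at 37 C; lysis buffer (Tris, EDTA, saponin, Triton X, SYBR Green I) is added and fluorescence measured next morning; values normalized to controls.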

A further test relates to CP325. The test is described as above. The following applies: P. falciparum in erythrocytes, SYBR Green DNA, 72 h; series mostly up to 28.7 µM. An outline of the steps:
as §2

In another test the test system is ECU. Described as above. The following applies: P. falciparum in erythrocytes, SYBR Green DNA, 72 h; series mostly up to 28.7 µM. An outline of the steps:
as §2

A further test relates to HB3. The description is as above. The following applies: P. falciparum in erythrocytes, SYBR Green DNA, 72 h; series mostly up to 28.7 µM. A digest of the protocol: as §2
A further test concerns ICS. The description is as above. The following applies: P. falciparum in erythrocytes, SYBR Green DNA, 72 h; series mostly up to 28.7 µM. An outline of the steps:
as §2

In another test the test system is JCK. The description is as above. The following applies: P. falciparum in erythrocytes, SYBR Green DNA, 72 h; series mostly up to 28.7 µM. A digest of the protocol:
as §2

Another test concerns N140. Described as above. Particulars: P. falciparum in erythrocytes, SYBR Green DNA, 72 h; series mostly up to 28.7 µM. A digest of the protocol:
as §2

The next test has as its system P94_40. The description is as above. The following applies: P. falciparum in erythrocytes, SYBR Green DNA, 72 h; series mostly up to 28.7 µM. An outline of the steps:
as §2

A further test deals with PC26. Described as above. Particulars: P. falciparum in erythrocytes, SYBR Green DNA, 72 h; series mostly up to 28.7 µM. An outline of the steps:
as §2

For another test, the system named is TAB109. The description is as above. The following applies: P. falciparum in erythrocytes, SYBR Green DNA, 72 h; series mostly up to 28.7 µM. A digest of the protocol: as §2
The subject of a further test is PAD. The description is as above. The following applies: P. falciparum in erythrocytes, SYBR Green DNA, 72 h; series mostly up to 28.7 µM. An outline of the steps:
as §2

Another test relates to TAB165. The test is described as above. The following applies: P. falciparum in erythrocytes, SYBR Green DNA, 72 h; series mostly up to 28.7 µM. A digest of the protocol:
as §2

For the next test, the system named is CP217. The description is as above. Particulars: P. falciparum in erythrocytes, SYBR Green DNA, 72 h; series mostly up to 28.7 µM. A digest of the protocol: as §2
The nature of test [6]: qHTS assay for small molecule activators of the p53 signaling pathway (AID 651743; active = well fitted activation curve with a large enough effect in the signal ratio, not every such curve was filed as active; the % refers to the signal ratio; note: % of control where 0% means no effect). Particulars: HCT-116 p53RE-bla, beta-lactamase FRET ratio, 16 h; activation: stronger effect = higher value. A digest of the protocol:
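Following 16 hours of compound exposure at 37 C, HCT-116 cells bearing the p53RE-bla reporter were loaded with LiveBLAzer B/G FRET substrate for 2 hours at room temperature and fluorescence intensity was recorded.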

Test [7] is described as follows: qHTS assay for small molecule activators of the human pregnane X receptor (PXR) signaling pathway (AID 720659; call rule not given here; note: 0% is about no effect). (Quantitative high-throughput screening tests each substance at several concentrations.)

The structures appear in SMILES notation. Several values for one entry are separate records, joined by “and”; a condition that tells them apart may be missing. Equal entries are not always repeated. Inconclusive results are not listed. Activity calls are given as the source filed them. Unless noted, calls come from the whole dose curve; as a rule, active = well fitted curve in the direction sought with a large enough effect; inconclusive = small, poorly fitted or top-dose-only effect, or another doubt; inactive = no such curve, though single readings can be large; an effect the other way counts as inactive or inconclusive. Bridge positions count the residues as written; N and C are the ends. Square brackets hold non-standard residues; d marks the D form. Peptide text beside a SMILES is read from it. * marks the point of attachment. Octanoyl(6-Me) = CCC(C)CCCCC(=O)*; Dab = NCC[CH](N)C(=O)O

Peroxisome proliferator-activated receptor delta (Homo sapiens), sequence (Q03181 whole entry, looked up): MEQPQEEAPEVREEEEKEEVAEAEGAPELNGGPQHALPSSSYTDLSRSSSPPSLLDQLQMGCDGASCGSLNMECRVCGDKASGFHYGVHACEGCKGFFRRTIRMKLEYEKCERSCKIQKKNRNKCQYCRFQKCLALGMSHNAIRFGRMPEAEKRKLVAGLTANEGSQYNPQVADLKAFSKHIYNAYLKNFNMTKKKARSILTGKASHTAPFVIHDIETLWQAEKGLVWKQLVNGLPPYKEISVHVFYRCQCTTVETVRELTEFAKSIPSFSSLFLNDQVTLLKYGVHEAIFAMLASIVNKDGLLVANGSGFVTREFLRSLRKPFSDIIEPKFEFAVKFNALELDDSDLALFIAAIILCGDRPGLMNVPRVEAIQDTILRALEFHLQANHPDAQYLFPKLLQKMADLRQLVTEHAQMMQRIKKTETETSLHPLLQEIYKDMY

Consider `O=C(O)c1ccccc1C(c1ccc(O)cc1)c1ccc(O)cc1`, for which the Potency entry in test [1] and in test [3] was “inactive” each time. Besides, in test [2], the max response was 8.38% and 8.06%.

Regarding `CCC(C)CCCCC(=O)NC(CCN)C(=O)NC(C(=O)NC(CCN)C(=O)NC1CCNC(=O)C(C(C)O)NC(=O)C(CCN)NC(=O)C(CCN)NC(=O)C(CC(C)C)NC(=O)C(Cc2ccccc2)NC(=O)C(CCN)NC1=O)C(C)O` (stereo unspecified) ({Octanoyl(6-Me)}-[Dab]T[Dab][Dab][Dab]FL[Dab][Dab]T; lactam 4-C; configuration not given here), the Potency entry (in test [4]; in test [5]; in the test with CP252; with CP325; with ECU; in the test with HB3) was “inactive” throughout. Moreover, the Potency result in the test with ICS, with JCK, in the test on N140, in the test with P94_40, in the test with PC26 and with TAB109 was “inactive” each time.

Turning to `CC(C)(CO)C(O)C(=O)NCCCC(=O)O` (stereo unspecified), the Potency entry (in test [4]; in [5]; with HB3; in the test on PAD) was “inactive” in each case. The Potency in the test with TAB165 was 39.8 nM (active).

Turning to `CC1CCC(C(C)C)C(OC(=O)c2ccccc2O)C1` (stereo unspecified), the Potency result (in test [4]; in [5]; in the test with CP217; in the test with CP252; in the test on CP325; with ECU) was “inactive” in each case. For the same compound, the Potency result in the test with HB3, in the test with ICS, in the test on JCK, in the test with N140, in the test on P94_40 and with PAD was “inactive” throughout. Moreover, the Potency entry in the test with PC26, in the test with TAB109 and in the test on TAB165 was “inactive” throughout.

Turning to `CC(=O)O[C@@]12CO[C@@H]1C[C@H](O)[C@@]1(C)C(=O)[C@H](O)C3=C(C)[C@@H](OC(=O)C(O)[C@@H](NC(=O)OC(C)(C)C)c4ccccc4)C[C@@](O)([C@@H](OC(=O)c4ccccc4)[C@H]21)C3(C)C` (stereo partly specified), the Potency with CP217 was 44.7 nM (active); in the test with CP252, 17.8 nM (active); with ECU, 63.1 nM (active); with HB3 it was 79.4 nM (active); with ICS it was 112 nM (active); with N140 it was 89.1 nM (active). Also, the Potency with P94_40 was 35.5 nM (active); in the test on PAD it was 126 nM (active); in the test on PC26 it was 37.9 nM (active); in the test with TAB109, 31.6 nM (active); with TAB165, 141 nM (active). In addition, the Potency result with JCK was “inactive”.

For `CC1(C)S[C@@H]2[C@H](NC(=O)COc3ccccc3)C(=O)N2[C@H]1C(=O)O`, the max response in test [2] was determined as 39.2%. Moreover, the Potency result (in test [3]; in test [4]; in [5]; with CP217; with CP252; with CP325) was “inactive” each time. For the same compound, the Potency entry in the test on ECU, in the test on HB3, in the test with ICS, with JCK, in the test on N140 and with P94_40 was “inactive” throughout. In addition, the Potency entry in the test with PAD, in the test on PC26, in the test with TAB109 and in the test with TAB165 was “inactive” each time. Further, the activation in [6] was -0.552% (inactive). Besides, the compound was called inactive in test [7].

Turning to `O=C1CCc2ccccc2O1`, the Potency result in test [1] was “inactive”. For the same compound, the activation in test [6] was -0.942% (inactive). The outcome in [7] was inactive.

Consider `c1ccc2scnc2c1`, for which, in test [2], the max response stood at 3.24%. The Potency entry in test [3] is “inactive”. Also, in test [6], the activation is 0.66% (inactive). The result in test [7] was inactive.

With `O=S(=O)(O)c1ccccc1`, the Potency entry in test [1] and in test [3] was “inactive” in each case. Also, in [2], the max response turned out to be 1.28%. For the same compound, the call in [7] was inactive.

As for `Nc1nc(Cl)nc2c1ncn2C1CC(O)C(CO)O1` (stereo unspecified), in test [5], the Potency is 3550 nM (active). Further, the Potency entry in the test on CP325 and in the test on PC26 was “inactive” throughout.

Take `CCN1/C(=C/C=C/C=C/c2sc3ccccc3[n+]2CC)Sc2ccccc21`: the Potency is 4470 nM (active) in the test with CP217; 3980 nM (active) in the test with CP252; 4470 nM (active) in the test on ECU; 2240 nM (active) in the test with HB3; 1000 nM (active) in the test with ICS; 11200 nM (active) with JCK. Also, the Potency is 5620 nM (active) in the test with N140; 3980 nM (active) with P94_40; 5010 nM (active) with PAD; 3980 nM (active) with TAB109; 3980 nM (active) in the test with TAB165.
